# The entries come from a sample that favours the strongest signals as a whole.
# B1: rMpL (Macrolepiota procera) (protein)
# chain: MSTQVSSGRTYKITNVIAGTVIDLSGEDNKSIIGYPYHSGKNQQWTFNWTGKAWTLRSASSGSYLGIEGTPAGGTRLVAVNDPFEWHIWRDEANENAFRIFVPFTNYNLDLSGYGDTTPGTPVQLWWTWEGLHQTWTIDRP
# What was measured:
# Test in all cases: glycan array binding signal (z-score within array); higher = stronger binding
# Conditions in all cases: glycan notation: IUPAC condensed, linker removed
# [1] = biological target: Gal(b1-4)GlcNAc(b1-3)Gal(b1-4)GlcNAc(b1-3)Gal(b1-4)GlcNAc(b1-3)Gal(b1-4)GlcNAc(b1-2)[Gal(b1-4)GlcNAc(b1-3)Gal(b1-4)GlcNAc(b1-3)Gal(b1-4)GlcNAc(b1-3)Gal(b1-4)GlcNAc(b1-6)]Man(a1-6)[Gal(b1-4)GlcNAc(b1-3)Gal(b1-4)GlcNAc(b1-3)Gal(b1-4)GlcNAc(b1-3)Gal(b1-4)GlcNAc(b1-2)Man(a1-3)]Man(b1-4)GlcNAc(b1-4)[Fuc(a1-6)]GlcNAc
# Procedure, shortened: (§1)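 Glycan array data were curated from 3228 arrays in the Consortium for Functional Glycomics database and kept only where the protein sequence was available. Glycan names were converted to IUPAC-condensed notation, and columns mapping to the same glycan were averaged. The binding signal is a within-array Z-score, averaged across arrays of the same protein sequence at different concentrations or buffers and across linkers. Negative Z-scores can be read as non-binding.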
# [2] = biological target: Gal(b1-4)GlcNAc(b1-3)Gal(b1-4)GlcNAc(b1-3)Gal(b1-4)GlcNAc(b1-3)Gal(b1-4)GlcNAc(b1-3)Gal(b1-4)GlcNAc(b1-2)[Gal(b1-4)GlcNAc(b1-3)Gal(b1-4)GlcNAc(b1-3)Gal(b1-4)GlcNAc(b1-3)Gal(b1-4)GlcNAc(b1-3)Gal(b1-4)GlcNAc(b1-6)]Man(a1-6)[Gal(b1-4)GlcNAc(b1-3)Gal(b1-4)GlcNAc(b1-3)Gal(b1-4)GlcNAc(b1-3)Gal(b1-4)GlcNAc(b1-3)Gal(b1-4)GlcNAc(b1-2)Man(a1-3)]Man(b1-4)GlcNAc(b1-4)[Fuc(a1-6)]GlcNAc
# Procedure, shortened: as §1
# [3] = biological target: Gal3S(b1-3)[Fuc(a1-4)]GlcNAc
# Procedure, shortened: as §1
# [4] = biological target: Gal3S(b1-4)Glc
# Procedure, shortened: as §1
# [5] = biological target: Gal3S(b1-4)[Fuc(a1-3)]GlcNAc6S
# Procedure, shortened: as §1
# [6] = biological target: Gal6S(b1-4)Glc
# Procedure, shortened: as §1
# [7] = biological target: GalNAc(a1-3)GalNAc
# Procedure, shortened: as §1
# [8] = biological target: Glc(a1-4)Glc
# Procedure, shortened: as §1
# [9] = biological target: GlcNAc(b1-2)Man(a1-3)[GlcNAc(b1-2)Man(a1-6)]Man(b1-4)GlcNAc(b1-4)GlcNAc
# Procedure, shortened: as §1
# [10] = biological target: GlcNAc(b1-3)Gal(b1-3)GalNAc
# Procedure, shortened: as §1
# [11] = biological target: GlcNAc(b1-3)Gal(b1-4)GlcNAc(b1-3)Gal(b1-4)GlcNAc(b1-3)Gal(b1-4)GlcNAc(b1-3)Gal(b1-4)GlcNAc(b1-2)Man(a1-3)[GlcNAc(b1-3)Gal(b1-4)GlcNAc(b1-3)Gal(b1-4)GlcNAc(b1-3)Gal(b1-4)GlcNAc(b1-3)Gal(b1-4)GlcNAc(b1-2)Man(a1-6)]Man(b1-4)GlcNAc(b1-4)[Fuc(a1-6)]GlcNAc
# Procedure, shortened: as §1
# [12] = biological target: GlcNAc(b1-4)GlcNAc(b1-4)GlcNAc
# Procedure, shortened: as §1
# [13] = biological target: Man(a1-2)Man(a1-3)[Man(a1-6)]Man(a1-6)[Man(a1-2)Man(a1-3)]Man(b1-4)GlcNAc(b1-4)GlcNAc
# Procedure, shortened: as §1
# [14] = biological target: Man(a1-3)[Man(a1-6)]Man(a1-6)[Man(a1-3)]Man
# Procedure, shortened: as §1
# [15] = biological target: Neu5Ac(a2-3)Gal(b1-4)GlcNAc(b1-3)Gal(b1-4)GlcNAc(b1-6)[Gal(b1-3)]GalNAc
# Procedure, shortened: as §1
# [16] = biological target: Neu5Ac(a2-3)Gal(b1-4)[Fuc(a1-3)]GlcNAc
# Procedure, shortened: as §1
# [17] = biological target: Neu5Ac(a2-3)Gal(b1-4)[Fuc(a1-3)]GlcNAc(b1-6)[Neu5Ac(a2-3)Gal(b1-3)]GalNAc
# Procedure, shortened: as §1
# [18] = biological target: Neu5Ac(a2-6)Gal(b1-4)GlcNAc
# Procedure, shortened: as §1
# [19] = biological target: Neu5Ac(a2-6)Gal(b1-4)GlcNAc(b1-2)Man(a1-3)[Neu5Ac(a2-6)Gal(b1-4)GlcNAc(b1-2)Man(a1-6)]Man(b1-4)GlcNAc(b1-4)[Fuc(a1-6)]GlcNAc
# Procedure, shortened: as §1
# [20] = biological target: Neu5Ac(a2-6)Gal(b1-4)GlcNAc(b1-2)Man(a1-6)[Gal(b1-4)GlcNAc(b1-2)Man(a1-3)]Man(b1-4)GlcNAc(b1-4)GlcNAc
# Procedure, shortened: as §1
# [21] = biological target: Neu5Ac(a2-6)Gal(b1-4)GlcNAc(b1-3)Gal(b1-4)GlcNAc
# Procedure, shortened: as §1
# [22] = biological target: Neu5Ac(a2-6)GalNAc(b1-4)GlcNAc
# Procedure, shortened: as §1
# [23] = biological target: Neu5Ac(a2-6)GlcNAc(b1-4)GlcNAc
# Procedure, shortened: as §1
# [24] = biological target: Neu5Ac(a2-8)Neu5Ac(a2-8)Neu5Ac(a2-3)[GalNAc(b1-4)]Gal(b1-4)Glc
# Procedure, shortened: as §1
# [25] = biological target: Neu5Ac(b2-6)Gal(b1-4)GlcNAc
# Procedure, shortened: as §1
# [26] = biological target: Neu5Ac9Ac(a2-3)Gal(b1-3)GlcNAc
# Procedure, shortened: as §1
# [27] = biological target: Neu5Ac9Ac(a2-3)Gal(b1-4)GlcNAc
# Procedure, shortened: as §1
# [28] = biological target: Neu5Gc(a2-3)Gal(b1-3)[Fuc(a1-4)]GlcNAc
# Procedure, shortened: as §1
# [29] = biological target: Neu5Gc(a2-6)GalNAc
# Procedure, shortened: as §1
binder,measurement,setting,value
B1,glycan array binding signal (z-score),[1],4.7
same,glycan array binding signal (z-score),[2],4.6
same,glycan array binding signal (z-score),[3],-0.271
same,glycan array binding signal (z-score),[4],-0.325
same,glycan array binding signal (z-score),[5],-0.333
same,glycan array binding signal (z-score),[6],-0.233
same,glycan array binding signal (z-score),[7],-0.265
same,glycan array binding signal (z-score),[8],-0.289
same,glycan array binding signal (z-score),[9],-0.322
same,glycan array binding signal (z-score),[10],-0.302
same,glycan array binding signal (z-score),[11],-0.17
same,glycan array binding signal (z-score),[12],-0.382
same,glycan array binding signal (z-score),[13],-0.35
same,glycan array binding signal (z-score),[14],-0.268
same,glycan array binding signal (z-score),[15],-0.198
same,glycan array binding signal (z-score),[16],-0.32
same,glycan array binding signal (z-score),[17],-0.185
same,glycan array binding signal (z-score),[18],-0.358
same,glycan array binding signal (z-score),[19],-0.168
same,glycan array binding signal (z-score),[20],0.028
same,glycan array binding signal (z-score),[21],-0.363
same,glycan array binding signal (z-score),[22],-0.425
same,glycan array binding signal (z-score),[23],-0.364
same,glycan array binding signal (z-score),[24],-0.174
same,glycan array binding signal (z-score),[25],-0.33
same,glycan array binding signal (z-score),[26],-0.374
same,glycan array binding signal (z-score),[27],0.277
same,glycan array binding signal (z-score),[28],-0.335
same,glycan array binding signal (z-score),[29],-0.358

# Source: the supplement of paper PMC8728848
